PriA SSB inh: inhibitors of Klebsiella pneumoniae PriA binding to SSB C-terminal tail. AID 1272365. AlphaScreen SSBct-PriA binding, biotinylated peptide. inhibition, % at 33 µM. 0.6% of 430,000 active; in the data active = inhibition mostly above about 37%, no sharp cut-off; inactive = mostly below about 20%
BoNT-A LC inh2: inhibitors of Botulinum neurotoxin A light chain protease. AID 588499. multiplex microsphere protease substrate cleavage, flow cytometry. 0.17% of 360,000 active. inhibition, % at 10 µM
BoNT F protease: inhibitors of Botulinum neurotoxin F light chain protease; Multiplex microsphere protease cleavage assay, flow cytometry; inhibition, % at 10 µM; 0.22% of 360,000 active; in the data active = inhibition above about 35%, passing the limit was not always enough; inconclusive = no clear call, values can overlap the other calls
Autofluor counter: flagged as autofluorescent in microsphere protease counterscreen | 3.1% of 360,000 active | AID 624483 | compound autofluorescence counterscreen, microsphere flow cytometry; hits give high values | fluorescence intensity (no concentration beside the values); in the data active = fluorescence intensity above about 16000; inconclusive = no clear call, values can overlap the other calls
MazEF act: activators of E. coli MazEF toxin-antitoxin RNase; P0AE70; FAM/BHQ RNA-DNA oligo cleavage fluorescence, 5 h; activation, % at 20 µM; 0.32% of 350,000 active; AID 504720; in the data active = activation above about 50%
Target sequence (P0AE70 whole entry, looked up): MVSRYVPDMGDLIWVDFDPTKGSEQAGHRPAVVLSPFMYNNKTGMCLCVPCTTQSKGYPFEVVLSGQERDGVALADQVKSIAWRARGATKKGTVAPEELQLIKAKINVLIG
Anthrax LF prot: anthrax lethal factor protease inhibition; 0.12% of 360,000 active; inhibition, % at 10 µM; multiplex microsphere protease cleavage assay, LF; P15917
Each line names hits and unclear results; the compound was inactive in the other large screens. Rows were chosen to be rich in hits. Some 3.3% of all compounds tested hit in one or more screens of this group. Cut-off read from the data, not from the text of the source, unless noted: active = inhibition above about 30%; inconclusive = no clear call, values can overlap the other calls; inactive = below that.

O=C(c1ccco1)N1CCN(C(=O)c2sccc2-c2ccccc2)CC1	Autofluor counter 20729
COC(=O)c1ccccc1NS(=O)(=O)c1cc(S(=O)(=O)Nc2ccccc2C(=O)OC)c2cccc3c2c1NC3=O	none (no result: BoNT-A LC inh2, BoNT F protease, Autofluor counter, MazEF act, Anthrax LF prot)
Cc1cc2cc(C(c3nnnn3Cc3ccccc3)N3CCc4ccccc43)c(=O)[nH]c2cc1C (configuration not stated)	BoNT-A LC inh2 inconclusive, Autofluor counter 21199
S=C1NC2=C(C(c3ccc(Br)cc3)N1)N1CCC2CC1 (configuration not stated)	none
Cc1cc(NC(=O)C(=O)NCC[C@H](O)c2ccccc2)no1	none (no result: BoNT-A LC inh2, BoNT F protease, Autofluor counter, MazEF act, Anthrax LF prot)
Cc1cccc(NC(=S)N(CCN(C)C)C(C)c2ccccn2)c1 (configuration not stated)	Autofluor counter 22805
CCCn1c(SCC(=O)c2cc(OC)ccc2OC)nc2c1c(=O)n(C)c(=O)n2C	Autofluor counter 21330
COC(=O)c1ccc(C(=O)Nc2nc(-c3cc4ccc(OC)cc4o3)cs2)cc1	none (no result: BoNT-A LC inh2, BoNT F protease, Autofluor counter, MazEF act, Anthrax LF prot)
c1ccc(N2CCN(c3ccccc3)C2c2cccs2)cc1	Autofluor counter 22528
CC(=O)Nc1ccc(S(=O)(=O)N=C2C(=O)c3ccccc3C([O-])=C2n2cc[n+](-c3ccccn3)c2)cc1	none (no result: BoNT-A LC inh2, BoNT F protease, Autofluor counter, MazEF act, Anthrax LF prot)
CCCN(CCC)S(=O)(=O)c1ccc(C(=O)Nc2ccccc2C(=O)Nc2ccc(C)cc2C(=O)c2ccccc2)cc1	none (no result: BoNT-A LC inh2, BoNT F protease, Autofluor counter, MazEF act, Anthrax LF prot)
CCSc1nnc(C(N)Cc2ccccc2)o1 (configuration not stated)	none
Cc1ccccc1OCC(=O)NCC1CCN(c2ccncc2)CC1	none (no result: BoNT-A LC inh2, BoNT F protease, Autofluor counter, MazEF act, Anthrax LF prot)
Cc1cc(NC(=O)CCCc2ccccc2)n(-c2nc3c(cnn3-c3ccc(F)cc3)c(=O)[nH]2)n1	none (no result: BoNT-A LC inh2, BoNT F protease, Autofluor counter, MazEF act, Anthrax LF prot)
O=C(CCn1c(=O)[nH]c2ccsc2c1=O)N1CC(=O)N(CCc2ccccc2)C(=O)C1	BoNT-A LC inh2 inconclusive, Autofluor counter 23732
NC1=Nc2ccccc2Oc2ccccc21	BoNT-A LC inh2 inconclusive, Autofluor counter 16347
CCN1Cc2c(/C=C/c3ccccc3)nc3ccc(OC)cc3c2N(c2cccc(Cl)c2)C1	BoNT-A LC inh2 53
COc1ccc(CN2C(=O)c3cccnc3C2Nc2cc(Cl)ccc2OC)cc1 (configuration not stated)	Autofluor counter 21495
CSc1nn(CC(=O)Nc2ccc(F)cc2F)c(N)c1-c1nc(-c2ccc3c(c2)OCO3)no1	none (no result: BoNT-A LC inh2, BoNT F protease, Autofluor counter, MazEF act, Anthrax LF prot)
CN(C)CCN(C(=O)c1nc2ccccc2s1)c1nc2c(Cl)cccc2s1	none (no result: BoNT-A LC inh2, BoNT F protease, Autofluor counter, MazEF act, Anthrax LF prot)
CCOC(=O)c1sc(=S)n(-c2ccccc2OC)c1N	none
CCCCN1C(=O)CCc2cc(NC(=O)COc3ccc(OC)cc3)ccc21	none (no result: BoNT-A LC inh2, BoNT F protease, Autofluor counter, MazEF act, Anthrax LF prot)
O=C(Cc1csc(NC(=O)Nc2ccc(Cl)cc2)n1)NCCc1c[nH]c2ccccc12	PriA SSB inh 52.0 (no result: BoNT-A LC inh2, BoNT F protease, Autofluor counter, MazEF act, Anthrax LF prot)
Cc1ccc2c(c1)N(C(C)C(=O)NCCc1ccccc1)C(=O)CO2 (configuration not stated)	BoNT-A LC inh2 inconclusive, Autofluor counter 20536
COc1nn(C)cc1C(=O)N1CCCC(C(=O)NCCn2nc(-c3ccco3)ccc2=O)C1 (configuration not stated)	none (no result: BoNT-A LC inh2, BoNT F protease, Autofluor counter, MazEF act, Anthrax LF prot)
CCS(=O)(=O)N1CCCC(c2nnc(-c3cccs3)o2)C1 (configuration not stated)	none (no result: BoNT-A LC inh2, BoNT F protease, Autofluor counter, MazEF act, Anthrax LF prot)
COc1ccccc1C(=O)NC(C)C(c1cccs1)N1CCN(C)CC1 (configuration not stated)	Autofluor counter 23363
COc1cc(C=NNc2ccc(Cl)c(C(=O)O)c2)ccc1OC(=O)c1ccc(F)cc1	none (no result: BoNT-A LC inh2, BoNT F protease, Autofluor counter, MazEF act, Anthrax LF prot)
COc1cccc(OCc2nnc(SCC(=O)NCc3ccco3)n2C)c1	none
CC1CCN(S(=O)(=O)c2ccc3c(c2)c(=O)c(C(=O)NCc2ccco2)cn3C)CC1	BoNT F protease 37.7
CC(NS(=O)(=O)c1ccc(CCC(=O)NCc2cccnc2)cc1)c1ccccc1 (configuration not stated)	Autofluor counter 20378
COc1ccc(OC)c(NC2c3ncccc3C(=O)N2Cc2ccco2)c1 (configuration not stated)	Autofluor counter 16912
CCOC(=O)CSC1=C(C#N)C(c2ccccc2Cl)C(C(=O)Nc2ccc(Cl)cc2)=C(C)N1 (configuration not stated)	none (no result: BoNT-A LC inh2, BoNT F protease, Autofluor counter, MazEF act, Anthrax LF prot)
CC1(C)OC(=O)C(=NNc2ccccc2)C(=O)O1	none
CCOC(=O)C1CCCN(Cc2ccccc2OCC)C1 (configuration not stated)	Autofluor counter 19086
Cc1ccc2c(c1)N(CC(=O)Nc1nccs1)C(=O)CO2	none
CCc1cc(=O)oc2cc(OCC(=O)OC)c(Cl)cc12	BoNT-A LC inh2 inconclusive, Autofluor counter 22235
COc1ccccc1NC(=O)CSc1nnnn1-c1ccc(C(=O)O)cc1	none
CC(=O)c1cc2c(cc1NS(=O)(=O)c1ccccc1)OCO2	Autofluor counter 20902
CC1CCN(CC(=O)NCc2ccccc2)CC1	Autofluor counter 22476
CCn1cc(C(=O)N2CC(C)CC(C)C2)c(=O)c2cc(S(=O)(=O)N3CCOCC3)ccc21 (configuration not stated)	Autofluor counter 24578
CCC(Sc1nc(C)cc(=O)[nH]1)C(=O)Nc1nc(-c2ccccc2)cs1 (configuration not stated)	Autofluor counter 22493
CCOC(=O)CN(C(=O)CSc1nnc2c(n1)[nH]c1ccc(OC)cc12)c1ccc(F)cc1	Autofluor counter 22990
Cn1nc2c(c1NC(=O)c1ccc([N+](=O)[O-])s1)CCC2	none (no result: BoNT-A LC inh2, BoNT F protease, Autofluor counter, MazEF act, Anthrax LF prot)
O=S(=O)(c1ccc(N2CCCC2)cc1)C(F)(F)F	Autofluor counter 16476
O=C1CC(=O)N(CCc2ccccc2)C(=O)N1CCc1ccccc1	Autofluor counter 22637
O=C(NCCc1ccccc1)C1CCCN(C(=O)NC2CCCCC2)C1 (configuration not stated)	BoNT-A LC inh2 inconclusive, Autofluor counter 22227
COc1ccc(C(=O)N(Cc2ccco2)c2nc3c(C)c(C)ccc3s2)cc1OC	none (no result: BoNT-A LC inh2, BoNT F protease, Autofluor counter, MazEF act, Anthrax LF prot)
O=C(NC1CCCCC1)N1CCn2cccc2C1c1cccnc1 (configuration not stated)	none (no result: BoNT-A LC inh2, BoNT F protease, Autofluor counter, MazEF act, Anthrax LF prot)
Cc1cccc(N2CCN(C(=O)C3CCCCC3)CC2)c1C	none
CCOC(=O)c1cc(-c2ccc(C#N)cc2)nc2c1c(C)nn2CCC#N	none
CCOC(=O)CSc1nnc(CNC(=O)c2ccc(S(=O)(=O)N3CCCC3)cc2)n1C	Autofluor counter 22679
O=C(c1ccccc1)c1ccc(O)cc1O	none
CCOc1cccc2cc(C(=O)Nc3cc(C)on3)c(=O)oc12	BoNT-A LC inh2 inconclusive, Autofluor counter 24162
O=C(CSc1nccn1-c1ccc(Cl)cc1)N1CCCc2ccccc21	PriA SSB inh 55.8
NC(=O)CNC1CC(=O)N(CCc2ccccc2)C1=O (configuration not stated)	Autofluor counter 23483

High-throughput results as filed in PubChem BioAssay.
